Luciferase inh = Firefly luciferase inhibition profiling of diverse chemical library using quantitative high-throughput screening; Luciferin 4-monooxygenase (Photinus pyralis), P08659; purified P. pyralis luciferase, luminescence, biochemical; Potency, µM (series often up to 115 µM), most hits filed as inhibitors; 2.5% of 76,000 active; AID 1347043, 2019; also: nearly all actives have a fitted effect of over 65% in size
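Cell-free enzyme assay, 10nM P. pyralis luciferase, luciferin and ATP each at 10uM. Inhibition profiled over a 6-point titration, read as luminescence.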
hNpr1 antagonist = Natriuretic polypeptide receptor (hNpr1) antagonism - Primary qHTS; Potency, µM (series often up to 46.3 µM), inactives show top-dose activity change, negative = inhibition, actives largely listed as inhibitors; HEK293 hNpr1 GloSensor cGMP, ANP-stimulated luminescence; Atrial natriuretic peptide receptor 1 (Homo sapiens), P16066; 1.6% of 76,000 active; calls by dose curve; also: nearly all actives have a fitted effect of over 60% in size
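HEK293 cells stably expressing human Npr1 and cGMP GloSensor pGS-40F, loaded 2 h with 2% GloSensor reagent, given compound 30 min at room temperature. Luminescence read before and 20 min after 0.1 nM hNppA.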
NIH3T3 tox = Cytotoxic Profiling in NIH 3T3 Cell Line of Diverse Libraries Using Quantitative High-Throughput Screening | 4.3% of 94,000 active | AID 1345082, 2018 | NIH 3T3 viability, CellTiter-Glo ATP luminescence, 48-72 h | Potency, µM (titrated, usually from 96.7 µM), without a hit: at the highest dose activity change, negative = cytotoxicity, most hits filed as inhibitors; also: nearly all actives have a fitted effect of over 55% in size
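Cells were seeded at 400 per well, treated with pin-transferred compound, and kept 48 or 72 hr at 37 °C before CellTiter-Glo addition and luminescence imaging of cellular ATP.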
GPT2 inh = Primary qHTS assay for inhibitors of Glutamate pyruvate transaminase 2 (GPT2); Alanine aminotransferase 2 (Homo sapiens), Q8TD30; Recombinant GPT2, coupled pyruvate oxidase/HRP Amplex Red fluorescence; Potency, µM (highest dose often 57.7 µM), for the others: at the highest dose activity change, negative = inhibition, actives largely listed as inhibitors; 0.25% of 100,000 active; AID 1671188, 2021; also: nearly all actives have a fitted effect of over 60% in size
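GPT2 10ng/uL, a-KG 250uM, L-Ala 2mM, HEPES pH7.5 + 0.0001% Tween; 30 min RT. Then Amplex mix (PO/HRP/ThPP), 30 min RT dark, fluorescence. AOA 50uM used as positive control.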
HEK cytotox = Cytotoxic Profiling in HEK 293 Cell Line of Diverse Libraries Using Quantitative High-Throughput Screening; 6.6% of 94,000 active; AID 1345083, 2018; HEK 293 viability, ATP luminescence (CellTiter-Glo), 48-72 h; Potency, µM (top dose mostly 115 µM), inactives show at the highest dose activity change, negative = cytotoxicity, hits mostly inhibitors; also: nearly all actives have a fitted effect of over 60% in size
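Pintool-delivered compounds were incubated with HEK 293 cells (250 cells/well) at 37 degree Celsius for 48 or 72 hr. ATP-dependent luminescence (CellTiter-Glo) then reported remaining viable cells.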
Active calls of the source: *; i = inactive; ? = inconclusive; . = not tested or not shown; ! = not active in a repeat; [ ] = dose if it differs, or a comment. Most compounds without a hit are left out; they make up all but 10% or so of the library. Unless noted, calls follow the shape of the dose curve; as a rule, active = well fitted curve in the direction sought with a large enough effect; inconclusive = small, poorly fitted or top-dose-only effect, or another doubt; inactive = no such curve, though single readings can be large; an effect the other way counts as inactive or inconclusive. % is scaled to controls: 0 for no effect and ±100 for the full control effect; potency is read from the fitted curve at half-maximal effect.

SMILES | Luciferase inh | hNpr1 antagonist | NIH3T3 tox | GPT2 inh | HEK cytotox
O=C1CCN(CC(O)Cc2ccccc2)c2ccccc2CCN1C/C=C/c1ccccc1 (centres undefined) | . | . | ? | ? | 22µM*
O=C1Nc2ccccc2CN(Cc2ccc(F)cc2)C12CCNCC2 | . | . | ? | 3% | 40µM*
CCc1cccc2c(C(CC(=O)NCC(C)C)c3cccc([N+](=O)[O-])c3)c[nH]c12 (centres undefined) | i | -1% | 35µM* | -18% | ?
COc1cccc(-c2nc3cc4c(cc3cc2CN2CCSCC2)OCO4)c1OC | i | 0% | ? | 1% | 22µM*
CCOC(=O)C1=C(C)N(Cc2ccc(C(=O)N3CCCCC3)cc2)C(=O)CC1c1cccc(C)c1 (centres undefined) | i | ? | ? | i | 40µM*
COc1ccc(C(CC(=O)N2CCCC2)c2c[nH]c3ccccc23)cc1 (centres undefined) | ? | -1% | -29% | i | ?
O=C(NCCc1cccnc1)c1ccc(-c2nnc3ccc(NC(=O)C4CCC4)cn23)cc1 | i | -1% | 35µM* | i | ?
O=C(c1ccnc(-c2ccncc2)c1)N1CCCC1 | i | -6% | -3% | 2% | 1%
Cc1ccc(C(=O)N2CCCC(n3cc(-c4nc(C5CC5)no4)nn3)C2)s1 (centres undefined) | i | -8% | -27% | i | ?
COCC1CN(C(=O)c2ccc(Cc3c(C)noc3C)o2)CC12CCNCC2 (centres undefined) | i | 4% | -11% | i | -21%
CN1CCOc2c(C(=O)NCCC(N)=O)cc(-c3ccccc3)cc21 | i | 1%[70.6 µM] | ? | i | 0%[172 µM]
CC(C)c1nc2c(c(-c3ccc(O)cc3)n1)CCN(Cc1ccccc1C(F)(F)F)CC2 | i | ? | 28µM* | i | 35µM*
CC(C)CN[C@@H]1C[C@H](CO)[C@@H](O)[C@H]1O | i | -12%[122 µM] | -2%[230 µM] | i | -1%[287 µM]
Cc1ccccc1Cc1c(C)nc2c(C(=O)NCCc3noc(-c4cccnc4)n3)cnn2c1C | . | . | ? | -2% | 89µM*
c1ccc2c(N3CCN(Cc4cc5n(n4)CCNC5)CC3)nsc2c1 | i | 4% | ? | -20% | 40µM*
O=C(Nc1cccc(C(F)(F)F)c1)O[C@@H]1CO[C@H]2[C@@H]1OC[C@@H]2NC(=S)Nc1ccc(Cl)cc1 | i | -26% | ? | 0% | 45µM*
COC(=O)C(NC(=O)N1CCC(c2cc(-c3cccc(OC)c3)n[nH]2)CC1)c1ccccc1 (centres undefined) | i | -3% | ? | -9% | ?
O=C(C[C@@H]1C[C@H]2O[C@H](CNCc3ccccc3OC(F)(F)F)[C@@H](O)[C@H]2O1)N1CCC(F)(F)C1 | i | -4% | 2% | i | -4%
OC[C@@H]1O[C@H](CN(Cc2cccc(Cl)c2)Cc2cccc(Cl)c2)[C@H](N2CCN(c3ccccn3)CC2)[C@@H]1O | i | 4% | ? | -17% | ?
Cc1ccccc1-c1nccc2c(=O)cc(N(C)C3CCOCC3)oc12 | i | -4%[70.6 µM] | 25µM* | -13%[88.5 µM] | -26%[172 µM]
COC(=O)c1c(NC(=O)c2ccccc2)c2cc(NC3CCOCC3)cnc2n1CC1CCCO1 (centres undefined) | i | 5% | i | 2% | -14%
Cc1ccccc1NC(=O)c1cnc2c(c1)N(C(=O)Cc1ccc(C(C)C)cc1)CCC2 | i | ? | 89µM* | -5%[88.5 µM] | 100µM*
COc1cccc(N2C(=O)NC(=NC3CCCCC3)C23CCCN(C(=O)c2ccc(C)cc2)C3)c1 (centres undefined) | . | . | i | -1% | -29%
COc1ccc(S(=O)(=O)N2CCOC[C@H](Oc3ccccc3)C2)cc1 | i | -9%[70.6 µM] | ? | 0%[88.5 µM] | 63µM*
O=[S+]([O-])(NC1CCN(Cc2ccc(-c3ccsc3)cc2)C1)c1cccs1 (centres undefined) | . | . | 35µM* | -1% | 40µM*
SMILES | Luciferase inh | hNpr1 antagonist | NIH3T3 tox | GPT2 inh | HEK cytotox
CN(C)C[C@@H]1CN(S(C)(=O)=O)C[C@H]1NC(=O)CCc1ccccc1 | i | 1% | -2% | -12% | -3%
COc1ccc(-c2cc(N3CCCC(NC(=O)c4sccc4C)C3)n[nH]2)cc1 (centres undefined) | 25µM* | -13% | -26% | -26% | ?
O=C(Nc1ccccc1)N[C@H]1CO[C@H]2[C@@H]1OC[C@H]2OC(=O)Nc1ccc(Oc2ccccc2)cc1 | ? | 7.9µM* | ? | 0% | ?
O=C(NCCc1ccccn1)C1CC(=O)N(c2n[nH]c3ccccc23)C1 (centres undefined) | i | -1% | i | i | -4%
COc1ccc(-c2noc([C@@H]3C[C@H](NC(=O)c4ccc(F)cc4)CN3C)n2)cc1 | i | -7%[70.6 µM] | ? | -1%[88.5 µM] | ?
COc1ccc(Nc2ccnc(N3CCC(NC(=O)c4ccccc4OC)CC3)n2)cc1 | . | . | ? | i | 50µM*
Oc1ccccc1CN1CCNc2cc(Nc3cccnc3)ncc2C1 | ? | -7%[70.6 µM] | ? | 1%[88.5 µM] | 63µM*
Cc1cc(CNC(=O)c2ccc(S(N)(=O)=O)cc2)c2[nH]c(C)c(C)c2c1 | i | 0% | -15% | -24% | -1%
CN1CCC([C@@H]2CN(S(=O)(=O)c3ccc4c(c3)CCC4)C[C@H]2C(N)=O)CC1 | i | 1% | 0% | i | -10%
CCN(Cc1ccncc1)C(=O)c1ccc(C2CCNC2)cc1 (centres undefined) | i | -1% | 2% | -2% | -27%
COc1ccc(CNC(=O)C2CCCCN2Cc2ccc(-c3cccs3)cc2)cc1 (centres undefined) | . | . | ? | -8% | ?
CCn1cc(S(=O)(=O)N2CC(F)(F)C[C@H]2c2nnc(C)o2)cn1 | i | 3% | i | -9% | 0%
Cc1ccc(C(=O)N2CCC3(C2)C(=O)N(CCc2ccccc2)c2ccccc23)cc1 (centres undefined) | i | -10% | 40µM*! | ? | 32µM*!
O=C1COCC2(CN(Cc3ccsc3)C2)CN1Cc1cccc(OC(F)(F)F)c1 | i | -19%[70.6 µM] | 45µM* | -7%[88.5 µM] | 63µM*
FC(F)(F)c1ccc2nc([C@H]3CCN(CC4CC4)C3)[nH]c2c1 | 28µM* | -6%[70.6 µM] | ? | -8%[88.5 µM] | ?
COc1cc(C)c(-c2nc(CN3CCOC(CCN)C3)c(C)o2)cc1C (centres undefined) | i | 1% | ? | -7% | 45µM*
COc1ccc([C@H]2C[C@@H](O)[C@@H](O)[C@@H]2NC(=O)Nc2ccc(C(F)(F)F)cc2)cc1 | i | ? | 25µM* | 0%[88.5 µM] | ?
